Compounds with a hit are over-represented: about 4.1% of the library has one in this group of screens.
SUMO Mot1 rescue: SUMOylation pathway inhibition by Mot1-301 growth rescue; actives 1% (n = 320,000); AID 2716; growth rescue, % at 18.8 µM; S. cerevisiae Mot1-301 growth rescue, ATP luminescence, 38.5C; percent above DMSO median, 100 means doubled;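 active = every valid replicate shows activation above 250% relative to neutral control wells; inactive = the rest, any valid replicate at or below 250%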;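 note: OY570 slx delta 5 strain wells were the positive control but not used for scaling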
MEKK3 PB1 HTS: modulators (inhibitors or enhancers) of MEK5 binding to human MEKK3 PB1 domain | actives 1.4% (n = 290,000) | binding response (% of control), % at 10 µM | Q99759 | bead-based flow cytometry, Alexa488-MEK5 binding to MEKK3; actives lie on both sides; 0 = blocked by unlabeled MEK5, 100 = vehicle;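 active = binding response more than 3 SD above or below the average of its plate-row segment, actives on both sides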;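 note: Alexa488 bead fluorescence after subtracting the streptavidin-only scavenger bead signal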
Target sequence (Q99759 whole entry, looked up, the tested form may be a part): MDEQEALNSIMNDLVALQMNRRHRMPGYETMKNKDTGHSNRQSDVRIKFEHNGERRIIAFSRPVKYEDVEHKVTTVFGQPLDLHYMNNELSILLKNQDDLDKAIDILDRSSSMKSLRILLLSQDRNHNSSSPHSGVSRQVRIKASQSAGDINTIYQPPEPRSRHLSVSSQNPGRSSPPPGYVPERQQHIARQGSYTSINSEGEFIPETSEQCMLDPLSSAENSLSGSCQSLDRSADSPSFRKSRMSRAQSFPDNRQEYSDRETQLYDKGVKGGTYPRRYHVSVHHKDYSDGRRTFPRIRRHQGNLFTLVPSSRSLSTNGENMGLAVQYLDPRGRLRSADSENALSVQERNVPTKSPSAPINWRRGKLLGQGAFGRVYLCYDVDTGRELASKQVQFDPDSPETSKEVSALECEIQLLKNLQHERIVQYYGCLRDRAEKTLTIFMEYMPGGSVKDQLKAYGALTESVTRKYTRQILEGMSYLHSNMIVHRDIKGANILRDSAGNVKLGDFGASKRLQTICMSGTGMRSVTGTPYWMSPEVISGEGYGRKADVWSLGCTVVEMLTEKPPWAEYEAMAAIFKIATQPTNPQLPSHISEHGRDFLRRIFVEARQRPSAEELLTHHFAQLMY
CHT inh: inhibits the human high affinity choline transporter | actives 0.86% (n = 310,000) | B-score at 10 µM | AID 488975 | CHT-expressing cells, membrane potential dye, choline response; hits give low values | Q9GZV3;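 active = B-score over 3 SD under the library average, and starting fluorescence ratio not unusually high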;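 note: choline stimulus applied at its EC90 after an EC20 pre-addition; B-score computed on integrated fluorescence ratio after choline addition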
CHT PAM: allosterically activates the human high affinity choline transporter; CHT-expressing cells, membrane potential dye, choline EC20; hits give high values; LV-AA mutant CHT in HEK293 cells; actives 0.49% (n = 310,000); B-score at 10 µM; Q9GZV3;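 active = initial fluorescence not abnormally high and integrated response B-score, plate-corrected, over 3 SD above library mean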
MEKK2mut PB1 HTS: signal of MEK5 binding to mutant human MEKK2 PB1 domain; AID 1530; actives 0.35% (n = 290,000); percent response, % at 10 µM; bead flow cytometry, Alexa488-MEK5 binding to MEKK2 mutant; in the data active = percent response above about 24%, passing the limit was not always enough
MEKK2wt PB1 HTS: raises or lowers MEK5 binding to wildtype human MEKK2 PB1 domain | Q9Y2U5 | bead flow cytometry, Alexa488-MEK5 binding to MEKK2 WT; actives lie on both sides | binding response (% of control), % at 10 µM | actives 1.1% (n = 290,000) | AID 1531; in the data active = binding response below about 67% or above about 130%
CHT activ conf: confirmation of human choline transporter (CHT) activators. shares compounds with CHT PAM. CHT-expressing cells, membrane potential dye fluorescence (FDSS); % of choline EC20–EC90 response window; HEK293 expressing CHT LV-AA mutant; choline added at its EC20. activation, % at 10 µM. actives 91% (n = 2,500). AID 504833;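 active = primary screen active, with duplicate mean activation above negative control mean plus 3 SD, cut at about 11% in these data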
HEK293 MP dye: counter-screen for CHT activators: effect in parental HEK293 cells; actives 62% (n = 2,500); AID 623908; ratio readout change at 10 µM, hits read low; membrane potential dye fluorescence (FDSS); measured after EC20 choline addition; shares compounds with CHT PAM;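 active = duplicate-averaged ratio beyond 3 SD from buffer wells, up or down, though filed actives are nearly all decreases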
Starred values were filed as active, the others as inactive.

Screening Cn1c(=O)c(=O)n(C)c2cc([N+](=O)[O-])c(N3CCOCC3)cc21 returned SUMO Mot1 rescue 0, MEKK3 PB1 HTS 103, CHT inh inactive, CHT PAM 6.5*, MEKK2mut PB1 HTS 2, MEKK2wt PB1 HTS 104, CHT activ conf 66* and HEK293 MP dye -61*.
Screening CN(C)CCCN(C(=O)c1ccco1)c1nc2ccc(F)cc2s1 returned SUMO Mot1 rescue -17, MEKK3 PB1 HTS 102, CHT inh inactive, CHT PAM inactive, MEKK2mut PB1 HTS 2 and MEKK2wt PB1 HTS 104.
CCc1ccc(N2C(=O)CC(NNc3nc4ccccc4s3)C2=O)cc1 (configuration not stated) was read as SUMO Mot1 rescue 9, MEKK3 PB1 HTS 105, CHT inh inactive, CHT PAM inactive, MEKK2mut PB1 HTS 10 and MEKK2wt PB1 HTS 109.
For O=C(NCCc1ccccc1)c1nccc2ccccc12 the results were SUMO Mot1 rescue -3, CHT inh inactive and CHT PAM inactive.
Screening CN1C(=O)C(O)(C2COC(C)(C)CC2=O)c2ccccc21 (configuration not stated) returned SUMO Mot1 rescue 11, MEKK3 PB1 HTS 101, CHT inh inactive, CHT PAM inactive, MEKK2mut PB1 HTS 17 and MEKK2wt PB1 HTS 100.
CN1CCc2c(sc3nc(SCC(N)=O)n(-c4ccc(Cl)cc4)c(=O)c23)C1 was read as SUMO Mot1 rescue -5, MEKK3 PB1 HTS 94, CHT inh inactive, CHT PAM 6.8*, MEKK2mut PB1 HTS 2, MEKK2wt PB1 HTS 98, CHT activ conf 46* and HEK293 MP dye -34*.
`CCc1cc(Br)ccc1NC(=S)NCCc1ccccc1` gave SUMO Mot1 rescue 16, MEKK3 PB1 HTS 96, CHT inh inactive, CHT PAM inactive, MEKK2mut PB1 HTS -7, MEKK2wt PB1 HTS 94, CHT activ conf 12* and HEK293 MP dye inactive.
For CC(C)Sc1nc2[nH]ncc2c(=O)[nH]1 the results were SUMO Mot1 rescue -8, MEKK3 PB1 HTS 90, CHT inh inactive, CHT PAM inactive, MEKK2mut PB1 HTS -1 and MEKK2wt PB1 HTS 96.
`CC1CCN(C(=O)C2CCCN(c3ncnc4c3nc3n4CCCCC3)C2)CC1` (configuration not stated) gave SUMO Mot1 rescue 7, MEKK3 PB1 HTS 99, CHT inh inactive, CHT PAM inactive, MEKK2mut PB1 HTS 4 and MEKK2wt PB1 HTS 100.
COc1ccc(NC(=O)CN(C)C(=O)c2ccc3[nH]c4c(c3c2)CC(C)CC4)cc1 (configuration not stated) was read as SUMO Mot1 rescue 10, CHT inh inactive and CHT PAM inactive.
For COc1ccc(C(=O)C[n+]2cc(Br)cc3ccccc32)cc1[N+](=O)[O-] the results were SUMO Mot1 rescue 1, MEKK3 PB1 HTS 100, CHT inh inactive, CHT PAM inactive, MEKK2mut PB1 HTS 10, MEKK2wt PB1 HTS 99, CHT activ conf 31* and HEK293 MP dye -38*.
COc1ccc(-c2cn3cccnc3n2)cc1F was read as SUMO Mot1 rescue -18, MEKK3 PB1 HTS 103, CHT inh inactive, CHT PAM inactive, MEKK2mut PB1 HTS -1, MEKK2wt PB1 HTS 106, CHT activ conf 15* and HEK293 MP dye -33*.
For COc1cc2c(cc1OC)CN(C(=O)CCNS(=O)(=O)c1ccccc1F)CC2 the results were SUMO Mot1 rescue -1, MEKK3 PB1 HTS 100, CHT inh inactive, CHT PAM inactive, MEKK2mut PB1 HTS 4 and MEKK2wt PB1 HTS 97.
COc1ccc(-c2cn3c(n2)CCC3)cc1 was read as SUMO Mot1 rescue 14, MEKK3 PB1 HTS 108, CHT inh inactive, CHT PAM 7.4*, MEKK2mut PB1 HTS 14, MEKK2wt PB1 HTS 113, CHT activ conf 51* and HEK293 MP dye -47*.

Assay outcomes as filed in PubChem.
